# Data from ChEMBL document CHEMBL3988442, “University of Dundee, Small-Polar-MMV Screening Library” (2021).
# For some assays here: Results with a measured potency or affinity are listed apart.
# Key:
# Set-up in all cases: scale not given: direction of the effect not stated beside the values
# [1] = target: Protein translocase subunit SecA (Escherichia coli (strain K12)) (UniProt P10408); assay: Assay to Identify E. coli SecA ATPase Inhibitors; type: functional; details: 30 µM
# [2] = target: T1, Ubiquitin-activating enzyme e1, putative (Leishmania donovani (strain BPK282A1)) (UniProt E9BSI1); assay: Leishmania donovani Ubiquitin Activating Enzyme (LdE1); type: functional; details: 30 µM
# T1 sequence (whole entry): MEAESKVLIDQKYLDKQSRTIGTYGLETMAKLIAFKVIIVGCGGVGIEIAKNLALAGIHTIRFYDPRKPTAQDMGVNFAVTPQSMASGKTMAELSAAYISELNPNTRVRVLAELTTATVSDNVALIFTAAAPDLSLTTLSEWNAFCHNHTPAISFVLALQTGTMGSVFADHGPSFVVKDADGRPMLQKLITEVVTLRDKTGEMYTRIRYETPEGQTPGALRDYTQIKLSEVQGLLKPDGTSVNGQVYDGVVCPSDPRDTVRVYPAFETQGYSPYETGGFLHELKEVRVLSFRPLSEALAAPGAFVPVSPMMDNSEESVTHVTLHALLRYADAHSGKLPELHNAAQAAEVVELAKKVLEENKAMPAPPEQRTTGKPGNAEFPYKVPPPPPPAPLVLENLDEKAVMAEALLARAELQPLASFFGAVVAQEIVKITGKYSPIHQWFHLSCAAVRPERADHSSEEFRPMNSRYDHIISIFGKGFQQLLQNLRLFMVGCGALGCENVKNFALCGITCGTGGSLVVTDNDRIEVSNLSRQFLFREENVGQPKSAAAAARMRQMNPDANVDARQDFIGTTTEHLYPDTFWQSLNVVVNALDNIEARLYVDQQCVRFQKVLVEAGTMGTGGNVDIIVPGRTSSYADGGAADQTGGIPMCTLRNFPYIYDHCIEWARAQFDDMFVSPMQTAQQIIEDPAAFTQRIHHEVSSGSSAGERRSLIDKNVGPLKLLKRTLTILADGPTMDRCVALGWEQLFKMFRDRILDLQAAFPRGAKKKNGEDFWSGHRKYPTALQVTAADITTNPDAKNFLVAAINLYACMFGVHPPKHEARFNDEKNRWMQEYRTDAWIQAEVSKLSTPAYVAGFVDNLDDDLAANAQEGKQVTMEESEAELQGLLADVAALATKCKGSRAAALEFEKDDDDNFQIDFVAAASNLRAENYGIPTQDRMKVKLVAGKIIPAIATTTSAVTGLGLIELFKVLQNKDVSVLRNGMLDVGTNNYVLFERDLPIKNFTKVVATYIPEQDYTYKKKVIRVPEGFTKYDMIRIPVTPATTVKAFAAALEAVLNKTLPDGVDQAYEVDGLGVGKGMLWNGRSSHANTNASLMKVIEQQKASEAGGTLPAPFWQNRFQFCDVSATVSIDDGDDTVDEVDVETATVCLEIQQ
# [3] = target: AMP-activated protein kinase, AMPK (Homo sapiens) (UniProt P54646+O43741+P54619+Q9UGJ0+Q9Y478+Q13131+Q9UGI9); assay: AMP-dependent Kinase enzyme assay. An in vitro enzyme assay that detects ADP turnover that is directly proportional to AMPK activity. This uses naive AMPK that is activated during the assay with MK-8722; type: functional; details: 30 µM
# [4] = target: Sialic acid-binding Ig-like lectin 9 (Homo sapiens) (UniProt Q9Y336); assay: Hs-Siglec9 ALPHAscreen SOP 20170721; details: 10 µM
# [5] = tested on: Trypanosoma cruzi; assay: Trypanosoma cruzi phosphomannomutase and mannose-1-phosphate guanylyltransferase assay; type: functional; details: 10 µM
# [6] = target: T2, Arginase-2, mitochondrial (Homo sapiens) (UniProt P78540); assay: in vitro enzyme assay to detect the production of urea directly proportional to the activity of Arginase II; type: functional; details: 33.3 µM; also: in the data most compounds retested in dose-response had high values
# T2 sequence (whole entry): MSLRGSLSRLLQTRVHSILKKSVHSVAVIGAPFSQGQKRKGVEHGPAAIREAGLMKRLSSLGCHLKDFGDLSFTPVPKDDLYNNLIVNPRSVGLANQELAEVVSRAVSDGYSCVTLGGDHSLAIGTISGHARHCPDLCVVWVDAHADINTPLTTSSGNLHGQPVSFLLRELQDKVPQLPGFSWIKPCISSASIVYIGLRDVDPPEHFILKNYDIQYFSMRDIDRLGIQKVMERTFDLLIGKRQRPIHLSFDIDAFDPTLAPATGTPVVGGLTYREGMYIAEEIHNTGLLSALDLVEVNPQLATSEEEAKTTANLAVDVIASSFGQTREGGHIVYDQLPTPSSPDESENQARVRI
# [7] = target: T3, Proteasome subunit beta (Trypanosoma cruzi) (UniProt O96673); assay: Trypanosoma cruzi proteasome chymotrypsin-like activity (TcProtChymo) assay.; also: in the data most compounds retested in dose-response had high values; type: functional; details: 9.37 µM
# T3 sequence (whole entry): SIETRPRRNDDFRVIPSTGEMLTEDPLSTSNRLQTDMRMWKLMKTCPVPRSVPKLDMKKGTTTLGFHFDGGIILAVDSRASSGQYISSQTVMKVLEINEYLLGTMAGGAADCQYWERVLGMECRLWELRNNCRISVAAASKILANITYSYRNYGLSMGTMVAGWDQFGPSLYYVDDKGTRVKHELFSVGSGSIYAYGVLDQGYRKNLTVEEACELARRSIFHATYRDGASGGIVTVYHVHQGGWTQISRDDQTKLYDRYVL
# [8] = species: Homo sapiens; assay: To identify inhibition of the IFN signalling (Jak-Stat) pathway via expression of an eGFP reporter gene under the control of an IFN-stimulated response element (ISRE) containing MxA promoter.; type: functional; details: 30 µM
# [9] = target: T4, Tyrosyl-tRNA synthetase, putative (Trypanosoma cruzi (strain CL Brener)) (UniProt Q4DSP6); assay: Trypanosoma cruzi tyrosyl tRNA synthetase (TcYRS) _High Tyrosine SOP; type: functional; details: 30 µM; also: in the data most compounds retested in dose-response had high values
# T4 sequence (whole entry): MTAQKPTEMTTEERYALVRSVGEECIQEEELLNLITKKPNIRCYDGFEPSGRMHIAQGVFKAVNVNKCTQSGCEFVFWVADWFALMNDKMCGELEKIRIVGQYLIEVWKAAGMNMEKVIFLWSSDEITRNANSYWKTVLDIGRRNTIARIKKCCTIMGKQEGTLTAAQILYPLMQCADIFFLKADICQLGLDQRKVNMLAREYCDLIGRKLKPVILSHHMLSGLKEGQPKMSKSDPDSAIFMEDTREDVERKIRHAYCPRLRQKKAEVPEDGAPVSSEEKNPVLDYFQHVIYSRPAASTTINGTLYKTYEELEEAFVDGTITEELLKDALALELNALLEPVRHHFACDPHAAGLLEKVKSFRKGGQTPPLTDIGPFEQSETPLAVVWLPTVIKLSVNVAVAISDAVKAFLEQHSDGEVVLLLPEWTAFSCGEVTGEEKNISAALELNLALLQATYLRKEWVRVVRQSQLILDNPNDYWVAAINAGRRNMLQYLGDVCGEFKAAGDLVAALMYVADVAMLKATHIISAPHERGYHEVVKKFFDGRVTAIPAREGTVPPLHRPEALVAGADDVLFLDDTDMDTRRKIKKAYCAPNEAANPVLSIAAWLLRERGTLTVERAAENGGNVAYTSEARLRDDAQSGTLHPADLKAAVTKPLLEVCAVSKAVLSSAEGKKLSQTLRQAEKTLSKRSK
# [10] = target: T4, Tyrosyl-tRNA synthetase, putative (Trypanosoma cruzi (strain CL Brener)); assay: Trypanosoma cruzi tyrosyl tRNA synthetase (TcYRS) SOP; type: functional; details: 30 µM
# [11] = target: Chromo domain-containing protein 1 (Saccharomyces cerevisiae (strain ATCC 204508 / S288c) (Baker's yeast)) (UniProt P32657); assay: ScCHD-1 Enzyme Inhibition Assay; type: functional; details: 30 µM; also: in the data most compounds retested in dose-response had high values
# Sequence of Chromo domain-containing protein 1 (Saccharomyces cerevisiae (strain ATCC 204508 / S288c) (Baker's yeast)) (P32657 whole entry, the tested form may be a part): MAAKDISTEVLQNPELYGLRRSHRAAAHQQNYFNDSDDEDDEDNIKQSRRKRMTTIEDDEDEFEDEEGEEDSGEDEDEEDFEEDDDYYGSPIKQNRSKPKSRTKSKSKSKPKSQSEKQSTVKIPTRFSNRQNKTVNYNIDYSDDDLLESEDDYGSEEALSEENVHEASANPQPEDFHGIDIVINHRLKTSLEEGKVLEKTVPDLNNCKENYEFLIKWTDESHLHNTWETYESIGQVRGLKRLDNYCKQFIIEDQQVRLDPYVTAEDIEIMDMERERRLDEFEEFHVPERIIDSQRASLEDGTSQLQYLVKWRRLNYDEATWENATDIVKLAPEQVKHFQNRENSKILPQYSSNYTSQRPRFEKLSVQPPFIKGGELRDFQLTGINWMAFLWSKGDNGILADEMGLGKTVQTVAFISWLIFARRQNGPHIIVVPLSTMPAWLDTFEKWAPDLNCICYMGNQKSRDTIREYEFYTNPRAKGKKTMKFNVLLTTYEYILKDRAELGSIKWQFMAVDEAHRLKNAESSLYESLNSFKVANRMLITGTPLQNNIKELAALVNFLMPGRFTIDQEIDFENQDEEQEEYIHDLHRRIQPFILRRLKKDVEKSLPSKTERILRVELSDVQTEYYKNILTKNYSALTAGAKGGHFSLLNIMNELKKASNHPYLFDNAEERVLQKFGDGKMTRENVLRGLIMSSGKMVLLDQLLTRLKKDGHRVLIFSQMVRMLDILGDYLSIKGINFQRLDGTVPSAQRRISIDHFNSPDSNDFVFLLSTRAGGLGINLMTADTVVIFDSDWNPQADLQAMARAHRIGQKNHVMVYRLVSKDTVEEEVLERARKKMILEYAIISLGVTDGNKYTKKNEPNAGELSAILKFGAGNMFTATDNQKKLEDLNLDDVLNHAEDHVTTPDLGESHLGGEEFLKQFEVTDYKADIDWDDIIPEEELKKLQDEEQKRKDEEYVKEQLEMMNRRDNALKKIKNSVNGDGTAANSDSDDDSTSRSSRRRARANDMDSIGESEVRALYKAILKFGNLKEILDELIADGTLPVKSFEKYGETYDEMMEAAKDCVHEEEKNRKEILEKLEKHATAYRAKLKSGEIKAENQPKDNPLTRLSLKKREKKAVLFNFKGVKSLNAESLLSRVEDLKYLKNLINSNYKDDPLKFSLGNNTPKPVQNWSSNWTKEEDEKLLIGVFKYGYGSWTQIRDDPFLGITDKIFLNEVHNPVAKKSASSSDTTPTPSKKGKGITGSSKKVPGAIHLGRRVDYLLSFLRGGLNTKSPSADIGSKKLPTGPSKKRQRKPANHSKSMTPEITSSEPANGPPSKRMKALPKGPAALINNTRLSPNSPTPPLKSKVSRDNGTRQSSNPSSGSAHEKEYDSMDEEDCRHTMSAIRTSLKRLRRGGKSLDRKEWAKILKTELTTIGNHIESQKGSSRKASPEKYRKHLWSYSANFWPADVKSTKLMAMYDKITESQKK
# Sequence of Sialic acid-binding Ig-like lectin 9 (Homo sapiens) (Q9Y336 whole entry): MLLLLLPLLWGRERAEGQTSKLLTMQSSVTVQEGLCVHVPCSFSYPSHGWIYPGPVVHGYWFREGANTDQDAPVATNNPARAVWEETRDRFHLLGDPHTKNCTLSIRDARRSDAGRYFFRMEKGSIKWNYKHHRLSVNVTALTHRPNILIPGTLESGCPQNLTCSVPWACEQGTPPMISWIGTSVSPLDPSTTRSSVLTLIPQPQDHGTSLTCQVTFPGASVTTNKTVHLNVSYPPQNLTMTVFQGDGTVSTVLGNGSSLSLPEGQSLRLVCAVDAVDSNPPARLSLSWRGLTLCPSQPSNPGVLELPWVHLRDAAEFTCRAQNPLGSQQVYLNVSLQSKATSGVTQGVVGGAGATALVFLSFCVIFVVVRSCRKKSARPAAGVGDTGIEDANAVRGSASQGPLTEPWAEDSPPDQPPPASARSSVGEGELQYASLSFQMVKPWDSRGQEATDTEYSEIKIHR
# Sequence of Protein translocase subunit SecA (Escherichia coli (strain K12)) (P10408 whole entry): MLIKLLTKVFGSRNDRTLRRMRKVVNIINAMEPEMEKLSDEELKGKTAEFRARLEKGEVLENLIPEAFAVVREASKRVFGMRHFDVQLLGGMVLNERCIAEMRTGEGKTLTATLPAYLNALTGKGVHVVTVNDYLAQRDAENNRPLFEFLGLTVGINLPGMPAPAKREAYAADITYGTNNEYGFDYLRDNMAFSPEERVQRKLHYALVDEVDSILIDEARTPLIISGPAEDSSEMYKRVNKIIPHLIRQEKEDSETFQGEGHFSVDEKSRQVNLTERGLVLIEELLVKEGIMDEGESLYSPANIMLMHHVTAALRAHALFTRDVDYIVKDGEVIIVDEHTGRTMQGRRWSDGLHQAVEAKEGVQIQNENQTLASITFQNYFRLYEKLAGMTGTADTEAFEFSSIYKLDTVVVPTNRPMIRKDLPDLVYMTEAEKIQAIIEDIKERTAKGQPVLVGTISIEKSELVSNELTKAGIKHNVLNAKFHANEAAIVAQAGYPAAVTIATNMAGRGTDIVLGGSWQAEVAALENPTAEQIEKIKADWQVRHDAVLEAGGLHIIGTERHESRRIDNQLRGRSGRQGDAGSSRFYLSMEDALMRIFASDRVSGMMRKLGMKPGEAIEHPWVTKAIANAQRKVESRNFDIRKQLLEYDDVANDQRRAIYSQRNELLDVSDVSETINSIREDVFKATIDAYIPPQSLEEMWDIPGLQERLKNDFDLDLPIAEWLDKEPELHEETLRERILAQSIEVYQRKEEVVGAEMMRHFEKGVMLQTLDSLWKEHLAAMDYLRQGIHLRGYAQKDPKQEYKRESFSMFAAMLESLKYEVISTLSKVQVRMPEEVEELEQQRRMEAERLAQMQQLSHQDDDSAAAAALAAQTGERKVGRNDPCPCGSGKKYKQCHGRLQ
Structure (SMILES),Percent Effect [1],Percent Effect [2],Percent Effect [3],Percent Effect [4],Percent Effect [5],Percent Effect [6],Percent Effect [7],Percent Effect [8],Percent Effect [9],Percent Effect [10],Percent Effect [11]
COc1ccc2nnc(CCCC(=O)NCCC3=CCCCC3)n2n1,-0.326%,12%,-1.46%,-0.0396%,4.71%,-7.57%,12.2%,23.4%,7.41%,17.9%,-9.92%
COCCNC(=O)c1sc(Nc2ccc(Cl)cn2)nc1C,-1.6%,20%,-8.36%,6.95%,0.589%,-3.7%,17.2%,5.99%,6.35%,10.3%,-10.7%
COc1ccccc1CN1CC[C@]2(C[C@H](OC)CO2)C1,-4.71%,9.33%,3.5%,4.02%,-4.52%,-12.5%,15%,-8.4%,5.29%,7.69%,-5.98%
CSc1ccc(NS(=O)(=O)c2cnn(C)c2)cn1,-5.12%,8.22%,-0.942%,42.3%,3.57%,-4.39%,0.0856%,-19.3%,4.17%,13.6%,-2.22%
Cn1cnc2c1CCN(Cc1nc(COc3ccc(F)cc3)no1)C2,-9.01%,7.89%,3.1%,1.46%,-5.7%,1.44%,7.19%,10.3%,0.493%,-6.17%,-0.821%
CC(C)CC(=O)N1CCN(C(=O)N(C)C)CC2(CC(=O)N(C)C2)C1 (stereo unspecified),-2.6%,-27%,0.411%,-1.03%,6.25%,-2.5%,-1.61%,-26.2%,2.97%,-3.66%,-3.69%
CN(C)C(=O)Cc1ccc(NC(=O)NC2CCCCC2)cc1,-1.35%,-5.41%,-1.19%,3.35%,6.56%,-2.86%,16%,11%,1.59%,7.32%,-0.0586%
Cc1cccc(CN2C[C@@H]3CN(C(=O)c4ccsc4)C[C@@H]3C2=O)c1,-2.06%,7.79%,5.77%,6.12%,-3.25%,0%,13%,18.7%,3.23%,8.64%,0.397%
O=C(c1ccc2c(c1)COC2)N1CCC(Nc2cccnn2)CC1,-4.96%,13%,-6.23%,11.4%,5.06%,-3.56%,1.52%,21.5%,8.74%,24.4%,-7.05%
COc1ccccc1C1CNC(=O)c2nc(-c3cnn(C)c3)[nH]c2C1 (stereo unspecified),0.9%,10.8%,-0.668%,22.2%,3.48%,1.43%,10%,5.8%,5.82%,17.1%,-0.454%
c1ccc(-c2cnc(CN3CCn4c(nnc4C4CC4)C3)o2)cc1,3.62%,13.2%,-0.492%,0.484%,-0.564%,6.9%,10%,18.2%,6.37%,17.1%,-9.44%
Cc1nn(C)c(N2CCOCC2)c1CNCc1nccs1,-3.96%,7.89%,-1.27%,5.34%,9.4%,4.21%,9.86%,3.23%,3.43%,17.1%,-6.95%
Cc1noc(C(C)C)c1C(=O)NCc1cc(F)cc(F)c1,-3.99%,15.6%,7.66%,-1.87%,-7.12%,3.92%,11.5%,17.8%,3.88%,14.6%,-9.23%
CCSCCNC(=O)C(c1cccc(C)c1)N(C)C (stereo unspecified),0.71%,16.2%,4.54%,18.5%,4.83%,1.43%,12.1%,20.1%,6.88%,17.1%,-11.3%
CN(Cc1cccc(Cl)c1)S(=O)(=O)N1CCOCC1,-3.38%,10.5%,6.62%,-2.67%,4.58%,-5.92%,23.9%,-6.09%,1.06%,15.6%,-2.59%
CCc1ncncc1C(=O)N1CCOC(c2nc(C)n[nH]2)C1 (stereo unspecified),-9.48%,-1.27%,7.38%,5.45%,-2.56%,2.8%,5.32%,1.37%,1.04%,10.1%,1.96%
